Our source for the growth values is PubChem BioAssay (NCI).

Each structure is given as a SMILES string. About 83,000 compounds went through this panel and 20% of them were active in at least one assay; those are over-represented in the sample as a whole.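 Assay: single dose, 48 h. Readout: percent growth (0 = no net growth; negative = cell death). Active: <10.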 Values without a mark were called inactive. The source made the active and inactive calls.

In this experiment the test system is MDA-MB-468 breast. Kind of experiment: NCI-60 one-dose screen, 48 h (100 = growth as untreated, 0 = no growth, -100 = all killed). To be noted: 10 µM unless noted.
As for `Cc1nc2cc(Nc3nc(Nc4ccc(F)cc4)nc(N4CCCC4)n3)ccc2n1Cc1ccccc1`, the growth is -63.3% (active).

For `CCn1c(Cc2ccccc2Nc2c(Cl)cccc2Cl)nnc1SCC(=O)Nc1ccccc1C(F)(F)F`, the growth is 69.9%.

On to `O=S(=O)(Nc1ccc(-c2nc(-c3cccc(O)c3)c(-c3ccnc(Br)c3)[nH]2)cc1)c1ccccc1`, for which the growth is -3.6% (active).

For `CC(C)(C)c1cc(-n2c(-c3ccc(Cl)cc3)nc3cc(C(=O)Nc4ccc(Cl)cc4)ccc32)n[nH]1`, the growth is 51.7%.

Regarding `CN(C)c1ccc(/C=C/c2cc[n+](C)c(/C=C/c3ccc(N(C)C)cc3)c2)cc1`, the growth was -12.7% (active).

With `Cc1ccc(/C=N/Nc2nc(Nc3ccccc3)nc(-n3nc(C)cc3C)n2)cc1`, the growth was 60.9%.

Take `CCN(CC)CCOc1ccc(Nc2ncc3cc(-c4ccc(O)cc4)c(=O)n(C)c3n2)cc1`: the growth was 44.8%.

Take `N#Cc1ncc(-c2cc(F)c(F)c(F)c2)c(NC2CCCCCC2)n1`: the growth is 87.6%.

In the case of `Cc1nc(O)cc(=O)[nH]1`, the growth was 113%.

On to `C#Cc1ccc(-n2c(/C=C/c3ccc(O)c(OC)c3)nc3ncccc3c2=O)cc1`, for which the growth is 89.8%.

Regarding `CNC(=O)c1cccc(Cn2nc(C)c(NC(=O)c3ccc(COc4ccc(C(F)(F)F)cc4C)cc3)c2C)n1`, the growth is 3.58% (active).

As for `CCN(CCO)CCNc1ccc(C)c2sc3cc(OC)ccc3c(=O)c12`, the growth was 87.7%.

As to `CCC(C)Nc1ccc(NC(C)CC)cc1` (configuration not stated), the growth was 8.07% (active).

On to `O=C(/C=C/c1cn(-c2ccccc2)nc1-c1ccc([N+](=O)[O-])cc1)c1ccc(Cl)cc1`, for which the growth was 39.5%.

In the case of `COc1cccc(C(=O)NNc2nc(Cl)nc(N3CCN(C(c4ccccc4)c4ccccc4)CC3)n2)c1`, the growth was -17.1% (active).

Consider `Cc1ccc2c3c(cccc13)-c1ccccc1C2=O`, for which the growth was 97%.

With `Nc1cccc(S(=O)(=O)c2cccc(N)c2)c1`, the growth is 119%.

Consider `COc1ccc(/C=N/Nc2nc(N/N=C/c3ccc(OC)cc3O)nc(N3CCOCC3)n2)c(O)c1`, for which the growth is 63.1%.

For `Cc1cc(NS(=O)(=O)c2ccccc2)c(OS(=O)(=O)c2ccccc2)cc1C`, the growth is 102%.

As to `C#CC[C@@H]1C[C@]2(C)[C@H]3CC=C4[C@H]5CC(C)(C)CC[C@]5(C(=O)NCCCCN)CC[C@@]4(C)[C@]3(C)CC[C@H]2C(C)(C)[C@H]1OC(C)=O`, the growth was -39.7% (active).

Regarding `NS(=O)(=O)c1ccc(N2CC(c3nc4ccccc4[nH]3)CC2=O)cc1` (configuration not stated), the growth is 113%.

`COc1ccc(-c2nc(SCC(=O)Nc3ccc(C(C)=O)cc3)[nH]c(=O)c2C#N)cc1`: the growth is 105%.

Regarding `COc1ccc2c(c1)N(CCO)C1=C(C(=O)OC1)C2c1ccc(OC)c(OC)c1` (configuration not stated), the growth is 0.0938% (active).

Consider `O=C1c2cc(I)ccc2Oc2cc([N+](=O)[O-])ccc2N1c1ccc(Cl)cc1F`, for which the growth is 96.2%.

On to `O=S(=O)(NCCNc1cc(-c2cn(-c3ccccc3)nc2-c2cccc(O)c2)ccn1)c1ccc(Cl)cc1`, for which the growth is -24.6% (active).

With `Cc1cc2c(cc1C)[n+](Cc1ccc3ccccc3c1)cn2Cc1ccc2ccccc2c1`, the growth is -76.4% (active).

On to `O=C1/C(=C/c2ccc([N+](=O)[O-])o2)Oc2ccc(Cl)cc21`, for which the growth is -34.5% (active).

Turning to `O=S(=O)(NCCNc1cc(-c2c(-c3cccc(O)c3)nc3sccn23)ccn1)c1ccc(Br)cc1`, the growth is 47.7%.

Regarding `C=C1C(=O)O[C@H]2[C@H]1CC/C(C(=O)NCCCCCNC(=O)/C1=C/CC[C@@]3(C)O[C@H]3[C@H]3OC(=O)C(=C)[C@@H]3CC1)=C\CC[C@@]1(C)O[C@@H]21`, the growth was 94.9%.

As for `CCOC(=O)c1c(C)nc2c(c1N)C(=O)C(=O)N2CCc1ccc(OC)c(OC)c1`, the growth was 49%.

In the case of `Clc1ccc(Oc2ccc(Nc3ncnc4onc(-c5ccccc5)c34)cc2)c(Cl)c1`, the growth is 95.1%.

As to `CC1=CC=C(NC(=O)/C=C/c2ccccc2)CC1Nc1nccc(-c2cccnc2)n1` (configuration not stated), the growth is 3.07% (active).

For the molecule `Cn1c(=O)c2[nH]c(NN)nc2n(C)c1=O`, the growth is 122%.

With `O=C(Nc1ccc(-c2nc3cc4ccccc4cc3[nH]2)cc1)c1cccc(Br)c1`, the growth is 48.3%.

As to `COc1ccc(-c2[nH]ncc2-c2cc(OC)c(OC)c(OC)c2)cc1`, the growth is -4.91% (active).

Take `CCOCCNc1ccc(S(=O)(=O)c2ccc(N)cc2)cc1N`: the growth was 95.9%.

`Cc1nc2sc(C(=O)Nc3ccccc3)c(N)c2cc1C(=O)c1ccc(C(F)(F)F)cc1`: the growth was 107%.
